Common to all, as to conditions: mRNA level, 48 h; actives raise or lower the signal
Read-out in assay [1]: JUN Transcription Factor, JUN (gene 3725)
The assay is described as follows: LTEA_HepaRG_JUN: Life Technologies and Expression Analysis (LTEA) Assay for JUN Transcription Factor using HepaRG (AID 2283513). In short, it runs like this:
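Differentiated HepaRG cells were exposed to chemicals for 48 h in serum-free induction medium, 8 concentrations from 100 uM in half-log steps, 0.5% DMSO vehicle, in duplicate. JUN mRNA was quantified by TaqMan qRT-PCR, normalized to ACTB, GAPDH, POLR2A.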

Read-out in assay [2]: Lipase C (LIPC), LIPC (gene 3990)
The assay is described as follows: LTEA_HepaRG_LIPC: Life Technologies and Expression Analysis (LTEA) Assay for Lipase C (LIPC) using HepaRG (AID 2283514). In outline: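 Differentiated human HepaRG cells in serum-free induction medium were exposed in duplicate for 48 h to eight concentrations (top 100 uM, half-log steps, 0.5% DMSO). LIPC mRNA was quantified by TaqMan qRT-PCR, normalized to ACTB, GAPDH and POLR2A, with bidirectional fitting versus DMSO.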

Read-out in assay [3]: Lipoprotein lipase (LPL), LPL (gene 4023)
The assay is described as follows: LTEA_HepaRG_LPL: Life Technologies and Expression Analysis (LTEA) Assay for Lipoprotein lipase (LPL) using HepaRG (AID 2283515). In outline:
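Differentiated human HepaRG cells in serum-free induction medium were exposed in duplicate for 48 h to eight half-log concentrations (top 100 uM) in 0.5% DMSO. LPL mRNA was quantified by TaqMan qRT-PCR, normalized to ACTB, GAPDH and POLR2A.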

Read-out in assay [4]: MicroRNA 122 (MIR122), gene 406906
The assay is described as follows: LTEA_HepaRG_MIR122: Life Technologies and Expression Analysis (LTEA) Assay for MicroRNA 122 (MIR122) using HepaRG (AID 2283516). Note: the transcript read is the microRNA miR-122. In short, it runs like this: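 Differentiated human HepaRG cells were exposed 48 h in serum-free induction medium to eight half-log concentrations (top 100 uM, 0.5% DMSO). Transcript level was measured by TaqMan qRT-PCR, normalized to ACTB, GAPDH and POLR2A, and fitted bidirectionally versus DMSO.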

Read-out in assay [5]: matrix metalloproteinase-10 (MMP10), MMP10 (gene 4319)
Kind of assay: LTEA_HepaRG_MMP10: Life Technologies and Expression Analysis (LTEA) Assay for matrix metalloproteinase-10 (MMP10) using HepaRG (AID 2283517). In short, it runs like this: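 HepaRG, collagen I, ~100,000 cells/well; serum-free induction medium; 48 h exposure, duplicate, 8-pt half-log to 100 uM, 0.5% DMSO. Readout: TaqMan qRT-PCR, normalized to ACTB/GAPDH/POLR2A; bidirectional fit vs DMSO.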

Read-out in the next assay: MYC, MYC (gene 4609)
Kind of assay: LTEA_HepaRG_MYC: Life Technologies and Expression Analysis (LTEA) Assay for MYC using HepaRG (AID 2283518). In short, it runs like this:
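Expression changes were scored by TaqMan qRT-PCR with ACTB, GAPDH and POLR2A normalization. Cultures in serum-free induction medium received duplicate 8-point concentration series, highest 100 uM, for 48 h; DMSO (0.5%) served as baseline.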

Read-out in assay [6]: Paternally Expressed 10 (PEG10), PEG10 (gene 23089)
The assay is described as follows: LTEA_HepaRG_PEG10: Life Technologies and Expression Analysis (LTEA) Assay for Paternally Expressed 10 (PEG10) using HepaRG (AID 2283520). In outline: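 Differentiated HepaRG cells, plated 48 h then switched to serum-free induction medium, were exposed in duplicate for 48 h to eight half-log concentrations topping at 100 uM in 0.5% DMSO. PEG10 mRNA was quantified by TaqMan qRT-PCR, normalised to ACTB, GAPDH and POLR2A.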

Read-out in assay [7]: Nuclear factor NF-kappa-B p105 subunit (Homo sapiens) (UniProt P19838)
The assay is described as follows: LTEA_HepaRG_NFKB1: Life Technologies and Expression Analysis (LTEA) Assay for Nuclear Factor Kappa B Subunit 1 (NFKB1) using HepaRG (AID 2283521).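 Note: TaqMan qRT-PCR transcript normalised to ACTB GAPDH and POLR2A housekeeping genes.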 In outline:
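Human HepaRG cells receive eight half-log concentrations, highest 100 uM, for 48 h. NFKB1 expression is then quantified by qRT-PCR and analysed for up- or down-regulation relative to 0.5% DMSO vehicle.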

Read-out in assay [8]: Protein phosphatase 2A (PPP2R4), PTPA (gene 5524)
The assay is described as follows: LTEA_HepaRG_PPP2R4: Life Technologies and Expression Analysis (LTEA) Assay for Protein phosphatase 2A (PPP2R4) using HepaRG (AID 2283522). In short, it runs like this:
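Differentiated HepaRG cells in serum-free induction medium were exposed in duplicate for 48 h to eight concentrations, top 100 uM with half-log dilutions, in 0.5% DMSO. PPP2R4 mRNA was quantified by TaqMan qRT-PCR, normalized to ACTB, GAPDH and POLR2A.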

Read-out in assay [9]: Phosphatase and tensin (PTEN), PTEN (gene 5728)
The assay is described as follows: LTEA_HepaRG_PTEN: Life Technologies and Expression Analysis (LTEA) Assay for Phosphatase and tensin (PTEN) using HepaRG (AID 2283523). In short, it runs like this:
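Differentiated human HepaRG cells, plated 48 h then switched to serum-free induction medium, were exposed in duplicate for 48 h to eight half-log concentrations up to 100 uM in 0.5% DMSO. PTEN mRNA measured by TaqMan qRT-PCR, normalized to ACTB/GAPDH/POLR2A, bidirectional fit versus DMSO.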

Read-out in assay [10]: solute carrier (SLC22A1), SLC22A1 (gene 6580)
The assay is described as follows: LTEA_HepaRG_SLC22A1: Life Technologies and Expression Analysis (LTEA) Assay for solute carrier (SLC22A1) using HepaRG (AID 2283524). In outline:
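Human HepaRG cells were plated 48 h, switched to serum-free induction medium, then exposed in duplicate for 48 h to 8-point half-log series from 100 uM in 0.5% DMSO. SLC22A1 mRNA measured by qRT-PCR, normalized to ACTB/GAPDH/POLR2A, fitted bidirectionally versus DMSO.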

Read-out in assay [11]: Pyruvate Dehydrogenase Kinase 4 (PDK4), PDK4 (gene 5166)
The assay is described as follows: LTEA_HepaRG_PDK4: Life Technologies and Expression Analysis (LTEA) Assay for Pyruvate Dehydrogenase Kinase 4 (PDK4) using HepaRG (AID 2283525). In short, it runs like this: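 Differentiated human HepaRG cells, pre-cultured 48 h, were exposed in duplicate for 48 h in serum-free induction medium to eight half-log concentrations up to 100 uM in 0.5% DMSO. PDK4 mRNA was quantified by qRT-PCR, normalized to ACTB, GAPDH and POLR2A, bidirectional fitting versus DMSO.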

Read-out in assay [12]: NAD(P)H dehydrogenase [quinone] 1 (NQO1), NQO1 (gene 1728)
Kind of assay: LTEA_HepaRG_NQO1: Life Technologies and Expression Analysis (LTEA) Assay for NAD(P)H dehydrogenase [quinone] 1 (NQO1) using HepaRG (AID 2283526). In short, it runs like this: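 Differentiated HepaRG cells, plated 48 h and then switched to serum-free induction medium, were exposed in duplicate for 48 h to 8-point half-log concentrations up to 100 uM in 0.5% DMSO. mRNA measured by qRT-PCR, normalized to ACTB, GAPDH, POLR2A; bidirectional fit versus DMSO.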

Read-out in assay [13]: Nuclear factor erythroid 2-related factor 2 (Homo sapiens) (UniProt Q16236)
Kind of assay: LTEA_HepaRG_NFE2L2: Life Technologies and Expression Analysis (LTEA) Assay for Nuclear factor erythroid 2-related factor 2 (NFE2L2) Transcription Factor using HepaRG (AID 2283527).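 Note: TaqMan qRT-PCR transcript level normalised to ACTB GAPDH and POLR2A housekeeping genes.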 In outline:
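Differentiated human HepaRG cells in serum-free induction medium were exposed for 48 h to eight concentrations (top 100 uM, half-log dilutions, 0.5% DMSO), in duplicate. NFE2L2 mRNA was quantified by TaqMan qRT-PCR, normalized to ACTB, GAPDH and POLR2A, with bidirectional fitting versus DMSO.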

Read-out in assay [14]: succinate dehydrogenase complex iron sulfur subunit B (SDHB), SDHB (gene 6390)
The assay is described as follows: LTEA_HepaRG_SDHB: Life Technologies and Expression Analysis (LTEA) Assay for succinate dehydrogenase complex iron sulfur subunit B (SDHB) using HepaRG (AID 2283528). In outline:
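A human HepaRG culture in serum-free induction medium received test chemicals for 48 h over an eight-point range capped at 100 uM. SDHB expression change was quantified by qRT-PCR.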

Read-out in assay [15]: Signal transducer and activator of transcription 3 (Homo sapiens) (UniProt P40763)
Kind of assay: LTEA_HepaRG_STAT3: Life Technologies and Expression Analysis (LTEA) Assay for Signal transducer and activator of transcription (STAT3) using HepaRG (AID 2283529). In outline: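 Differentiated human HepaRG cells in serum-free induction medium were exposed in duplicate for 48 h to eight half-log concentrations up to 100 uM in 0.5% DMSO. STAT3 mRNA was quantified by TaqMan qRT-PCR, normalized to ACTB, GAPDH and POLR2A, and fitted bidirectionally against DMSO.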

Read-out in assay [16]: solute carrier (SLCO1B1), SLCO1B1 (gene 10599)
The assay is described as follows: LTEA_HepaRG_SLCO1B1: Life Technologies and Expression Analysis (LTEA) Assay for solute carrier (SLCO1B1) using HepaRG (AID 2283530). In short, it runs like this:
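Human HepaRG cultures treated for 48 h with an eight-concentration half-log series topping at 100 uM; SLCO1B1 measured by qRT-PCR and fitted bidirectionally relative to DMSO.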

Read-out in assay [17]: sulfotransferase 2A1 (SULT2A1), SULT2A1 (gene 6822)
Kind of assay: LTEA_HepaRG_SULT2A1: Life Technologies and Expression Analysis (LTEA) Assay for sulfotransferase 2A1 (SULT2A1) using HepaRG (AID 2283531). In outline:
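Gene-expression endpoint in a human liver cell line: SULT2A1 mRNA change after 48 h chemical treatment, curves fitted in both directions relative to 0.5% DMSO vehicle. Concentrations spanned eight half-log steps from 100 uM.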

Read-out in assay [18]: Transforming Growth Factor (TGFA), TGFA (gene 7039)
Kind of assay: LTEA_HepaRG_TGFA: Life Technologies and Expression Analysis (LTEA) Assay for Transforming Growth Factor (TGFA) using HepaRG (AID 2283532). In outline: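 Differentiated human HepaRG cells, plated 48 h then switched to serum-free induction medium, were exposed in duplicate for 48 h to 8-point half-log series from 100 uM in 0.5% DMSO. TGFA mRNA measured by qRT-PCR, normalized to ACTB/GAPDH/POLR2A, bidirectional fit versus DMSO.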

Read-out in assay [19]: matrix metalloproteinase-3 (MMP3), MMP3 (gene 4314)
The assay is described as follows: LTEA_HepaRG_MMP3: Life Technologies and Expression Analysis (LTEA) Assay for matrix metalloproteinase-3 (MMP3) using HepaRG (AID 2283519). In outline: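 Differentiated human HepaRG cells, plated 48 h on collagen I, were exposed in duplicate for 48 h in serum-free induction medium to eight half-log concentrations up to 100 uM in 0.5% DMSO. MMP3 mRNA was quantified by TaqMan qRT-PCR, normalised to ACTB, GAPDH and POLR2A.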

Consider three compounds from PubChem BioAssay (EPA / NIEHS).

Structures are written as SMILES. The source made the active and inactive calls. Rule for the calls: active = hit-call score of the fitted dose curve at least 0.9, where 1 is the maximum; inactive = score below 0.9.

Signal transducer and activator of transcription 3 (Homo sapiens), sequence (P40763 whole entry, looked up): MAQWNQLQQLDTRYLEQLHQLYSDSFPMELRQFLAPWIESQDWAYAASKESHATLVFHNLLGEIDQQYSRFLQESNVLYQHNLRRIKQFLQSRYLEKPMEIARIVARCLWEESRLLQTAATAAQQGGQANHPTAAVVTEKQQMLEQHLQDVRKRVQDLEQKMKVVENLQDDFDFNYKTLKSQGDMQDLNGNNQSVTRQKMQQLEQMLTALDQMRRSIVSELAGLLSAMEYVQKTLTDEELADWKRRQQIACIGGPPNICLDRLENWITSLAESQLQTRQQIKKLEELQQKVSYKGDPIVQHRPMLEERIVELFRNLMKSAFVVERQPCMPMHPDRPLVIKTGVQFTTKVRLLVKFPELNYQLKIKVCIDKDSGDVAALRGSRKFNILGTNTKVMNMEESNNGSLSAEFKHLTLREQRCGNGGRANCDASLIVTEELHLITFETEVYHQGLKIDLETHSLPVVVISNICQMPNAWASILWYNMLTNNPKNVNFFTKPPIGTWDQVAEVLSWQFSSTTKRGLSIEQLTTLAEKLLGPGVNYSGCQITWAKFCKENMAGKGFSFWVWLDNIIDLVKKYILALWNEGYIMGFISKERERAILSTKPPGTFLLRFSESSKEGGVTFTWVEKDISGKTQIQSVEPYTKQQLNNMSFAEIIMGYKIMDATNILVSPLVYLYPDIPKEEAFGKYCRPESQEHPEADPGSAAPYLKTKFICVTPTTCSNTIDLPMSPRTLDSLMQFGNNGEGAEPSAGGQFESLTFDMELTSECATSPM
Nuclear factor NF-kappa-B p105 subunit (Homo sapiens), sequence (P19838 whole entry, looked up): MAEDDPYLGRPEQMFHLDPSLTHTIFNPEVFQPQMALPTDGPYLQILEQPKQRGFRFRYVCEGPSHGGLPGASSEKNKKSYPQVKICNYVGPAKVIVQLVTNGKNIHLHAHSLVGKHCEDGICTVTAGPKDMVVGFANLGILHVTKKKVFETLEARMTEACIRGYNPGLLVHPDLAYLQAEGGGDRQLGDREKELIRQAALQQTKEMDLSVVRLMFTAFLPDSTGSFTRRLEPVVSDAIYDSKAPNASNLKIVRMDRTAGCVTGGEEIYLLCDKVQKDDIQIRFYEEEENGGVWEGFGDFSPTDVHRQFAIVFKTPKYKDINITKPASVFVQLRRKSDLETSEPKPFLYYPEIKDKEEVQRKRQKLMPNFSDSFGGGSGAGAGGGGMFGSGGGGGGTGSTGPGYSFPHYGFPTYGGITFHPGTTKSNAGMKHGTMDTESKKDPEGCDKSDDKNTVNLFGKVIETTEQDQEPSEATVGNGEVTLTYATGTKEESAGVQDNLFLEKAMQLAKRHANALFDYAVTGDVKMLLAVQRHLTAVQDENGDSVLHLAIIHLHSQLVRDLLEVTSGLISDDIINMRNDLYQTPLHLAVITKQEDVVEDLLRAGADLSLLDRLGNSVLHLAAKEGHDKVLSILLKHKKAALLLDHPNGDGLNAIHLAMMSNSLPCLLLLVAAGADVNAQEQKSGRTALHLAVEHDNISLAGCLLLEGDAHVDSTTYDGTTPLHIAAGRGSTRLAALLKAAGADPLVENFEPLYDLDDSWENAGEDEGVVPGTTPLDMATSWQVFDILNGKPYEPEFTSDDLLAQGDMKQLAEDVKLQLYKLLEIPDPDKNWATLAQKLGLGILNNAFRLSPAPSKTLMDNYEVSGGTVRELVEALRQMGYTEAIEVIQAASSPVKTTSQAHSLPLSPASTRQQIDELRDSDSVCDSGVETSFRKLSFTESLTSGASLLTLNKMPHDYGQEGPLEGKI
Nuclear factor erythroid 2-related factor 2 (Homo sapiens), sequence (Q16236 whole entry, looked up): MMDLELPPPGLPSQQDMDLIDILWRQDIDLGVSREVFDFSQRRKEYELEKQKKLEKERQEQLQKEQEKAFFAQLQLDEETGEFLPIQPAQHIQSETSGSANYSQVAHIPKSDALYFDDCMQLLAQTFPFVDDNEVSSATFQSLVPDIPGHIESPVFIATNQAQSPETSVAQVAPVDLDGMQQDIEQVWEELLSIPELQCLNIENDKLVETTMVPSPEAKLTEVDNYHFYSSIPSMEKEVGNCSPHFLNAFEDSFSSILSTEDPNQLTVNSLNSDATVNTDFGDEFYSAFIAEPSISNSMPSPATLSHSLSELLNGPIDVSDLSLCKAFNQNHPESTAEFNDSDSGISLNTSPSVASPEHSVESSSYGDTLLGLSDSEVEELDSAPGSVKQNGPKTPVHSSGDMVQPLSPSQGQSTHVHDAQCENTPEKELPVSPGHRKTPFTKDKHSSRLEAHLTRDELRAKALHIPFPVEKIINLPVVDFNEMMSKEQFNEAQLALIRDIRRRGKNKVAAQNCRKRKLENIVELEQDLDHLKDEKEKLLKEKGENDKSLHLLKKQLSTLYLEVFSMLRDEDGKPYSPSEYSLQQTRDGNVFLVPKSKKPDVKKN

In the case of `CNS(=O)(=O)c1cc(C(=O)N2CCC(CCN3C4CCC3CC(n3c(C)nc5ccccc53)C4)(c3cccc(F)c3)CC2)c(Cl)cc1F` (configuration not stated), the compound was classed as inactive in assay [1], in [5], in [7], in [8], in [9] and in assay [12]. The compound was called inactive in assay [13], in assay [15] and in assay [18]. Also, the AC50 is 30.1 µM (active) in assay [2]; 18.2 µM (active) in [3]; 18.8 µM (active) in assay [4]; 26.1 µM (active) with MYC, MYC (gene 4609); 13.3 µM (active) in assay [6]; 18.8 µM (active) in [10]. Also, the AC50 in assay [11] is 28.9 µM (active); in assay [14], 17.3 µM (active); in assay [16], 13.1 µM (active); in assay [17], 9.92 µM (active).
For the compound `CN(C)c1ccc(Cc2ccc(N(C)C)cc2)cc1`, the outcome in assay [1] was “inactive”; in assay [3] it was “inactive”; in assay [5] it was “inactive”; with MYC, MYC (gene 4609), “inactive”; in [7], “inactive”; in assay [8], “inactive”. Moreover, the compound was called inactive in assay [9], in assay [10], in assay [11], in [12], in assay [13] and in assay [14]. Besides, the compound was classed as inactive in assay [15], in [16] and in [18]. Also, the AC50 in [2] is 80.1 µM (active); in [4], 50 µM (active); in [19], 50 µM (active); in assay [6], 37.3 µM (active).
`On1ccccc1=S`: the outcome is “inactive” in assay [1]; “inactive” in [2]; “inactive” in assay [3]; “inactive” in assay [4]; “inactive” in assay [5]; “inactive” with MYC, MYC (gene 4609). Besides, the call in assay [6], in assay [7], in assay [8], in assay [9], in assay [10] and in [11] was inactive. For the same compound, the outcome in [12], in assay [13], in assay [14], in assay [15], in [16] and in assay [17] was inactive. Further, the compound was classed as inactive in assay [18].

What is called AC50 is the concentration giving half of the maximal activity seen.
